# Data published in PubChem BioAssay (Tox21).
# Records with an inconclusive call do not appear. Values without a mark were called inactive. Unless noted, calls follow the shape of the dose curve; as a rule, active = well fitted curve in the direction sought with a large enough effect in the repeat runs; inconclusive = weak or mixed curves; inactive = no such curve, though single readings can be large; an effect the other way counts as inactive or inconclusive.
# Test system: not listed separately
# Assay: qHTS assay to identify small molecule antagonists of the retinoid-related orphan receptor gamma (ROR-gamma) signaling pathway - cell viability counter screen (AID 1159520); also: % is scaled to controls: 0 for no effect and ±100 for the full control effect; nearly all actives have a fitted effect of over 50% in size
# Settings: Tet-on RORgamma CHO cells viability, ATP luminescence, 16 h; series mostly up to 92.4 µM; activity, negative = cytotoxicity: at the top concentration
# Outline: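 Tet-on ROR gamma CHO cells (1,000/well) were plated 4 hr, given compounds in DMSO for 2 hr at 37 C, then induced with 1 uM final doxycycline for 16 hr. Viability was read as ATP by CellTiter-Glo luminescence after 30 min.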
row,SMILES,"activity, negative = cytotoxicity"
1,Cc1cc(C)cc([N+](=O)[O-])c1,-1.77%
2,COc1cc([N+](=O)[O-])ccc1N,-2%
3,CCC(O)C(C)(C)C (stereo unspecified),5.69%
4,CN(C)CCCNCCC#N,6.26%
5,Cc1ccc2c(c1)c1c3n2CCNC3CCC1 (stereo unspecified),-0.261% [at 42.5 µM]
6,C1=CCC(c2ccccc2)CC1 (stereo unspecified),2.31%
7,Cc1ccccc1OCC1CO1 (stereo unspecified),-7.28%
8,OC[C@@H](O)[C@H](O)[C@@H](O)[C@@H](O)CO,-0.644%
9,CC(C)COC(=O)CCCCC(=O)OCC(C)C,-4.79%
10,CCC1COC(=O)O1 (stereo unspecified),1.62%
11,CCS(=O)(=O)CCn1c([N+](=O)[O-])cnc1C,-0.03% [at 42.5 µM]
12,CCCCCC1Nc2cc(C(F)(F)F)c(S(N)(=O)=O)cc2S(=O)(=O)N1 (stereo unspecified),0.246% [at 42.5 µM]
13,CCCCCCCCOC(C)=O,3.82%
14,O=C(Nc1cccc(C2=NCCN2)c1)Nc1cccc(C2=NCCN2)c1,4.97% [at 19 µM]
15,CC(=O)OCC(=O)[C@@]1(O)[C@H](OC(C)=O)C[C@H]2[C@@H]3CCC4=CC(=O)C=C[C@]4(C)[C@@]3(F)[C@@H](O)C[C@@]21C,0.1% [at 42.5 µM]
16,CNC(=O)C(c1ccccc1)c1ccccc1,4.97%
17,CC(CC(=O)O)CC(C)(C)C (stereo unspecified),-8.85%

row,SMILES,"activity, negative = cytotoxicity"
1,CCOc1ccc(NC(=O)OC(C)C)cc1OCC,-13.4%
2,NS(=O)(=O)c1ccccc1OC(F)(F)F,-5.86%
3,CC(=O)c1ccc2c(c1)CCCC2,-4.08%
4,CCC1Nc2cc(Cl)c(S(N)(=O)=O)cc2S(=O)(=O)N1 (stereo unspecified),-2.34% [at 42.5 µM]
5,CCCCOC(=O)C(C)OC(=O)CCC (stereo unspecified),5.4%
6,CC1=NN(c2ccc(S(=O)(=O)O)cc2)C(=O)C1N=Nc1ccccc1 (stereo unspecified),-5.29%
7,C=CCOCC(CO)(COCC=C)COCC=C,-2.33% [at 42.5 µM]
8,Nc1cc(Cl)cc(S(=O)(=O)O)c1O,4.02%
9,O=C1OC(=O)c2cc(Oc3ccc4c(c3)C(=O)OC4=O)ccc21,2.83%
10,O=C(Oc1ccccc1C(=O)O)c1ccccc1O,-1.49% [at 42.5 µM]
11,O=C(O)c1ccc(OCCN2CCCCC2)cc1,1.36% [at 42.5 µM]
12,CC(C)CCO,1.82%
13,COCCOCCOCCOC,-0.133%
14,N#CCCOCCOCCC#N,-12.1%
15,O=C(COCCOCCOCC(=O)Nc1c(I)cc(I)c(C(=O)O)c1I)Nc1c(I)cc(I)c(C(=O)O)c1I,6.32% [at 42.5 µM]
16,C[CH2][Ge]([Cl])([CH2]C)[CH2]C,4.71%

# Target: Nuclear receptor ROR-gamma (Homo sapiens) (UniProt P51449)
# Assay: qHTS assay to identify small molecule antagonists of the retinoid-related orphan receptor gamma (ROR-gamma) signaling pathway (AID 1159521;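 also: CHO cells with doxycycline inducible ROR-gamma driving an RORE luciferase reporter; top concentration of the series differs between compounds; % is scaled to controls: 0 for no effect and ±100 for the full control effect; nearly all actives have a fitted effect of over 50% in size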)
# Settings: Tet-on RORgamma CHO cells, RORE-luciferase, 16 h; series mostly up to 92.4 µM; activity change, negative = inhibition: at the top concentration
# Outline: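 Readout: ONE-Glo luciferase luminescence, 30 min at room temperature. System: Tet-on RORγ CHO, RORE-LUC. Sequence: compound 2 h, doxycycline 1 uM final, 16 h at 37 C.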
row,SMILES,"activity change, negative = inhibition"
1,Cc1cc(C)cc([N+](=O)[O-])c1,60.2%
2,OC(CCN1CCCCC1)(c1ccccc1)c1ccccc1,-13.8% [at 42.5 µM]
3,O=c1[nH]c(=O)c2[nH]c(=O)[nH]c2[nH]1,25.7% [at 8.39 µM]
4,CN(C)CCCNCCC#N,-9.89%
5,Cc1ccc2c(c1)c1c3n2CCNC3CCC1 (stereo unspecified),-16.5% [at 42.5 µM]
6,C1=CCC(c2ccccc2)CC1 (stereo unspecified),-13.5%
7,Cc1ccccc1OCC1CO1 (stereo unspecified),-27.2%
8,CCCCCCCCCCCCCC(=O)OC,33.8%
9,OC[C@@H](O)[C@H](O)[C@@H](O)[C@@H](O)CO,13.2%
10,CC(C)COC(=O)CCCCC(=O)OCC(C)C,0.718%
11,CCS(=O)(=O)CCn1c([N+](=O)[O-])cnc1C,3.32% [at 42.5 µM]
12,CCCCCC1Nc2cc(C(F)(F)F)c(S(N)(=O)=O)cc2S(=O)(=O)N1 (stereo unspecified),34.5% [at 42.5 µM]
13,CCCCCCCCOC(C)=O,0.0229%
14,CC(=O)OCC(=O)[C@@]1(O)[C@H](OC(C)=O)C[C@H]2[C@@H]3CCC4=CC(=O)C=C[C@]4(C)[C@@]3(F)[C@@H](O)C[C@@]21C,14.1% [at 42.5 µM]
15,CC(CC(=O)O)CC(C)(C)C (stereo unspecified),-2.42%
16,CCOc1ccc(NC(=O)OC(C)C)cc1OCC,4.22%
17,NS(=O)(=O)c1ccccc1OC(F)(F)F,11.3%
18,CC(=O)c1ccc2c(c1)CCCC2,15%
19,CCC1Nc2cc(Cl)c(S(N)(=O)=O)cc2S(=O)(=O)N1 (stereo unspecified),0.933% [at 42.5 µM]
20,CCCCOC(=O)C(C)OC(=O)CCC (stereo unspecified),30.3%
21,CC1=NN(c2ccc(S(=O)(=O)O)cc2)C(=O)C1N=Nc1ccccc1 (stereo unspecified),26.9%
22,C=CCOCC(CO)(COCC=C)COCC=C,8.85% [at 42.5 µM]
23,Nc1cc(Cl)cc(S(=O)(=O)O)c1O,1.15%
24,O=C1OC(=O)c2cc(Oc3ccc4c(c3)C(=O)OC4=O)ccc21,5.7%
25,O=C(Oc1ccccc1C(=O)O)c1ccccc1O,2.96% [at 42.5 µM]
26,O=C(O)c1ccc(OCCN2CCCCC2)cc1,25% [at 42.5 µM]
27,CC(C)CCO,3.1%
28,CC(=O)OC(C(=O)c1ccccc1)c1ccccc1 (stereo unspecified),-6.23%
29,N#CCCOCCOCCC#N,2.68%
30,O=C(COCCOCCOCC(=O)Nc1c(I)cc(I)c(C(=O)O)c1I)Nc1c(I)cc(I)c(C(=O)O)c1I,23.5% [at 42.5 µM]

# Test system: not listed separately
# Assay: qHTS assay to identify small molecule agonists of the AP-1 signaling pathway - cell viability counter screen (AID 1159525; calls by dose curve; also: nearly all actives have a fitted effect of over 55% in size)
# Settings: ME-180 AP-1-bla cells viability, ATP luminescence, 5 h; series mostly up to 76.8 µM; viability change, negative = cytotoxic: at the top concentration
# Outline: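 ME-180 AP-1-bla, 2500 cells/well, Opti-MEM + 0.5% dialyzed FBS; overnight 37 °C; cpd 15-pt titration, 5 h 37 °C; CellTiter-Glo 30 min RT; luminescence read; normalised to TOAB and DMSO controls.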
row,SMILES,"viability change, negative = cytotoxic"
1,Cc1cc(C)cc([N+](=O)[O-])c1,2.71%
2,COc1cc([N+](=O)[O-])ccc1N,7.16%
3,CCC(O)C(C)(C)C (stereo unspecified),-1.44%
4,OC(CCN1CCCCC1)(c1ccccc1)c1ccccc1,1.83% [at 35.3 µM]
5,Oc1ccccc1Cc1ccccc1O,0.0683%
6,O=c1[nH]c(=O)c2[nH]c(=O)[nH]c2[nH]1,10.8% [at 6.97 µM]
7,CN(C)CCCNCCC#N,6.45%
8,Cc1ccc2c(c1)c1c3n2CCNC3CCC1 (stereo unspecified),2.98% [at 35.3 µM]
9,C1=CCC(c2ccccc2)CC1 (stereo unspecified),-12.4%
10,Cc1ccccc1OCC1CO1 (stereo unspecified),-0.835%
11,CCCCCCCCCCCCCC(=O)OC,3.09%
12,OC[C@@H](O)[C@H](O)[C@@H](O)[C@@H](O)CO,-18.5%
13,CC(C)COC(=O)CCCCC(=O)OCC(C)C,0.203%
14,CCC1COC(=O)O1 (stereo unspecified),0.171%
15,CCS(=O)(=O)CCn1c([N+](=O)[O-])cnc1C,6.82% [at 35.3 µM]
16,CCCCCC1Nc2cc(C(F)(F)F)c(S(N)(=O)=O)cc2S(=O)(=O)N1 (stereo unspecified),-3.46% [at 35.3 µM]
17,CCCCCCCCOC(C)=O,-0.266%
18,O=C(Nc1cccc(C2=NCCN2)c1)Nc1cccc(C2=NCCN2)c1,3.95% [at 15.8 µM]
19,CC(=O)OCC(=O)[C@@]1(O)[C@H](OC(C)=O)C[C@H]2[C@@H]3CCC4=CC(=O)C=C[C@]4(C)[C@@]3(F)[C@@H](O)C[C@@]21C,-1.08% [at 35.3 µM]

row,SMILES,"viability change, negative = cytotoxic"
1,CNC(=O)C(c1ccccc1)c1ccccc1,1.07%
2,CC(CC(=O)O)CC(C)(C)C (stereo unspecified),1.21%
3,CCOc1ccc(NC(=O)OC(C)C)cc1OCC,-2.46%
4,NS(=O)(=O)c1ccccc1OC(F)(F)F,7.19%
5,CC(=O)c1ccc2c(c1)CCCC2,9.57%
6,CCC1Nc2cc(Cl)c(S(N)(=O)=O)cc2S(=O)(=O)N1 (stereo unspecified),5.91% [at 35.3 µM]
7,CCCCOC(=O)C(C)OC(=O)CCC (stereo unspecified),-0.273%
8,CC1=NN(c2ccc(S(=O)(=O)O)cc2)C(=O)C1N=Nc1ccccc1 (stereo unspecified),-2.05%
9,C=CCOCC(CO)(COCC=C)COCC=C,0.712% [at 35.3 µM]
10,Nc1cc(Cl)cc(S(=O)(=O)O)c1O,-14.1%
11,O=C1OC(=O)c2cc(Oc3ccc4c(c3)C(=O)OC4=O)ccc21,1%
12,O=C(Oc1ccccc1C(=O)O)c1ccccc1O,0.105% [at 35.3 µM]
13,O=C(O)c1ccc(OCCN2CCCCC2)cc1,2.32% [at 35.3 µM]
14,CC(C)CCO,1.47%
15,COCCOCCOCCOC,1.75%
16,CC(=O)OC(C(=O)c1ccccc1)c1ccccc1 (stereo unspecified),-0.544%
17,N#CCCOCCOCCC#N,3.93%
18,O=C(COCCOCCOCC(=O)Nc1c(I)cc(I)c(C(=O)O)c1I)Nc1c(I)cc(I)c(C(=O)O)c1I,-0.343% [at 35.3 µM]
19,C[CH2][Ge]([Cl])([CH2]C)[CH2]C,-0.168%
